YB-1 expression: inhibitors of YB-1 gene expression, primary screen, cell-based, fluorescence; 0.37% of 30,000 active; AID 434959, 2010; U2OS, qRT-PCR YB-1 vs CDIP delta delta Cp, 16 h; active compounds read high; zero = DMSO, each unit about twofold; delta delta Cp (YB-1 minus CDIP) (concentration not given with the values);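 active = delta delta Cp rounded down to an integer at or above 3, about 3 SD of DMSO wells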;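 note: higher means less YB-1 transcript or more CDIP transcript relative to DMSO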
U2OS ROS induce: ROS inducers in U2OS cancer cells, primary screen, cell-based, H2DCF-DA fluorescence. U2OS ROS induction. ROS induction (% of piperlongumine), % at 10 µM. 2% of 46,000 active. AID 624156, 2012; in the data active = ROS induction above about 79%, passing the limit was not always enough;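 note: 0% = DMSO vehicle median and 100% = reference compound median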
Starred values were filed as active, the others as inactive; / = no result given. Compounds with a hit are over-represented: about 2.1% of the library has one in this group of screens.

SMILES	YB-1 expression	U2OS ROS induce
CC(C)N1C(=O)c2ccccc2NS1(=O)=O	-0.189	-3.1
Cn1c2c(c3ccccc31)CCNCC2	-0.37	-10.0
COc1cc2c3cc1Oc1cc(ccc1O)C[C@@H]1c4c(cc(OC)c(O)c4Oc4cccc(c4)C[C@@H]3N(C)CC2)CC[N+]1(C)C	-0.318	-1.0
O=C1NC(=O)N(c2ccccc2)C(=O)/C1=C/c1ccco1	-0.124	83.0*
COc1ccccc1CCNCc1ccccc1C(F)(F)F	/	6.6
C=CCN1C(=O)/C(=C/c2cc(C)n(-c3ccccn3)c2C)C(=O)NC1=S	-0.128	112.9*
C[C@]12C=CC(=O)C=C1CCC1C2CC[C@]2(C)C(=O)CCC12 (stereo partly specified)	-0.507	2.8
Cc1nc(-c2ccccc2)nc(OC(=O)N(C)C)c1Oc1ccc(Cl)cc1Cl	/	26.2
CCCS(=O)(=O)N1CCC(C(=O)N2CCC3(CC2)OCCO3)CC1	/	-8.7
COc1ccc(Cl)cc1NC1=NCC(C)S1 (stereo unspecified)	10.3*	-7.6
CO[C@H]1C[C@H](OC2CCC3(C)C4CCC5(C)C(C6=CC(=O)OC6)CC(OC(C)=O)C5(O)C4CC[C@H]3C2)O[C@@H](C)[C@@H]1O (stereo partly specified)	-0.0832	7.9
CC[C@]12C=CCN3CC[C@@]4(c5ccc(OC)cc5N(C)[C@H]4[C@@](O)(C(=O)OC)[C@@H]1OC(C)=O)[C@@H]32	-0.11	117.3*
O=C1CC=C2C3CC4N(CCC45c4ccccc4N1C25)C/C3=C/CO (stereo unspecified)	10.4*	-0.7
CC(C)c1cc2c(cc1O)[C@@]1(C)C[C@@H](O)CC(C)(CO)C1CC2 (stereo partly specified)	-0.136	-0.9
Fc1ccc(C(OCCN2CCN(CCCc3ccccc3)CC2)c2ccc(F)cc2)cc1	0.823	1.5
CC[C@@H]1/C=C\C=C\C[C@H](C)C(O)[C@](C)(O)C(=O)[C@H](C)C(O)[C@H](C)C(=O)[C@H](C)[C@@H](O)[C@H](C)/C=C/C(=O)O[C@H]2[C@@H](C)[C@@H](CC1)O[C@@]1(CC[C@@H](C)[C@@H](C[C@H](C)O)O1)[C@@H]2C (stereo partly specified)	-0.568	132.8*
C[C@H]1O[C@@H](O[C@H]2[C@@H](O)C[C@H](O[C@H]3[C@@H](O)C[C@H](O[C@H]4CC[C@@]5(C)[C@H](CC[C@@H]6[C@@H]5CC[C@]5(C)[C@@H](C7=CC(=O)OC7)CC[C@]65O)C4)O[C@@H]3C)O[C@@H]2C)C[C@H](O)[C@@H]1O	0.0212	114.2*
Cn1cc(C(=O)C(=O)N[C@H]2CN3CCC2CC3)c2ccccc21	0.253	3.4
c1ccc(CCCN2CCN(CCOC(c3ccccc3)c3ccccc3)CC2)cc1	22.3*	23.4
CC(C)c1cc2c(cc1O)[C@@]1(C)C[C@@H](O)CC(C)(C)C1CC2 (stereo partly specified)	4.47*	4.8
CCC(=O)O[C@H]1CC[C@H]2[C@@H]3CCC4=CC(=O)CC[C@]4(C)[C@H]3CC[C@]12C	0.175	-3.1
C[C@H](N)C(=O)N[C@@H](C)C(=O)N[C@@H](Cc1ccccc1)C(=O)CCl	0.485	-11.1
Cn1c[n+](C)cc1C(O)c1ccccc1 (stereo unspecified)	0.187	13.3
C[C@H](CO)N1C[C@H](C)[C@@H](CN(C)C(=O)Oc2ccc3ccccc3c2)OCc2cn(nn2)CCCC1=O	-0.557	30.9
Oc1ccc(C2(c3ccc(O)cc3)CCCCC2)cc1	0.0271	-9.3
CC(O)CNCCNc1ccc([N+](=O)[O-])c2cccnc12 (stereo unspecified)	/	17.1
C[C@H]1OC(O[C@H]2[C@@H](O)CC(O[C@H]3[C@@H](O)C[C@H](O[C@H]4CC[C@]5(C)C6CC[C@]7(C)[C@@H](C8=CC(=O)OC8)[C@@H](O)C[C@]7(O)[C@@H]6CC[C@@H]5C4)O[C@@H]3C)O[C@@H]2C)C[C@H](O)C1O (stereo partly specified)	0.242	2.5
